Source: PubChem BioAssay (several laboratories)
BoNT-A LC inh2: inhibitors of Botulinum neurotoxin A light chain protease | multiplex microsphere protease substrate cleavage, flow cytometry | inhibition, % at 10 µM | 0.17% of 360,000 active; further: plate controls were buffer without enzyme for full effect and enzyme alone for no effect
BoNT-F LC inh: inhibitors of Botulinum neurotoxin F light chain protease. Multiplex microsphere protease cleavage assay, flow cytometry. inhibition, % at 10 µM. 0.22% of 360,000 active; in the data active means inhibition above about 35%, passing the limit was not always enough; inconclusive means no clear call, values can overlap the other calls; further: plate controls were buffer without enzyme for full effect and enzyme alone for no effect
Autofluor counter: compound fluorescence in toxin protease inhibitor counterscreen | compound autofluorescence counterscreen, microsphere flow cytometry; active compounds read high | fluorescence intensity (concentration not given with the values) | 3.1% of 360,000 active | AID 624483; in the data active means fluorescence intensity above about 16000; inconclusive means no clear call, values can overlap the other calls
Anthrax LF prot: blocks Bacillus anthracis lethal factor protease | inhibition, % at 10 µM | multiplex microsphere protease cleavage assay, LF | 0.12% of 360,000 active | P15917 | AID 588501; further: plate controls were buffer without enzyme for full effect and enzyme alone for no effect
Target sequence (P15917 whole entry, looked up): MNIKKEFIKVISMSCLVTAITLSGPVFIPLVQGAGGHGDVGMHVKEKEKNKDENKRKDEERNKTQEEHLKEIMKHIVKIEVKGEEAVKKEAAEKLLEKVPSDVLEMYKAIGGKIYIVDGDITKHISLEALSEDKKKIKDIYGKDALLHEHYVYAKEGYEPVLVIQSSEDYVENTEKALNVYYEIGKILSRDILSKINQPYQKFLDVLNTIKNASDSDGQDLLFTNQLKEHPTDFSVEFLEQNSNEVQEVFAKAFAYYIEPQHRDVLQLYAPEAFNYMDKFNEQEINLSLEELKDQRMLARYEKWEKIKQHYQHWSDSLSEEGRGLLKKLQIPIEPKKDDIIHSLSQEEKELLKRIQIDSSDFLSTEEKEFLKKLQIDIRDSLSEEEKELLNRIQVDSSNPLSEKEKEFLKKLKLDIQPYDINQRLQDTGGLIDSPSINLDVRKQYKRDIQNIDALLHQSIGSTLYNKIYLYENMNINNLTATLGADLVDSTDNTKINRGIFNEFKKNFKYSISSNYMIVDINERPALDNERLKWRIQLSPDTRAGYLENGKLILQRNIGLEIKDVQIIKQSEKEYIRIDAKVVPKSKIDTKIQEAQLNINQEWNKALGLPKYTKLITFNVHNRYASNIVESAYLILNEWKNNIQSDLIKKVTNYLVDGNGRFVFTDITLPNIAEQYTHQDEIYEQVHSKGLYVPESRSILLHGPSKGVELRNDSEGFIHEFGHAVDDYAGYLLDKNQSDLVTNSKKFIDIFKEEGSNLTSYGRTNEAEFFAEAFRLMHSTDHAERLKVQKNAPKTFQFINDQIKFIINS
MazEF act: increases E. coli MazEF RNase cleavage of RNA. P0AE70. FAM/BHQ RNA-DNA oligo cleavage fluorescence, 5 h. activation, % at 20 µM. 0.32% of 350,000 active. AID 504720; in the data active means activation above about 50%
* = called active by the depositor; u = inconclusive; x = not tested or not shown. Most compounds without a hit are left out; they make up all but 3.7% or so of the library. Unless noted, no stated cut-off is given here; in the data, active means inhibition above about 30%; inconclusive means no clear call, values can overlap the other calls; inactive means below that.

SMILES	BoNT-A LC inh2	BoNT-F LC inh	Autofluor counter	Anthrax LF prot	MazEF act
COc1ccc(NC(=O)C(NC(=O)OC(C)(C)C)C(C)OCc2ccccc2)cc1 (configuration not stated)	u	-8	21191*	0	-9
NS(=O)(=O)c1ccc(CCNc2nc(CN3CCCCC3)nc3sc4c(c23)CCC4)cc1	-3	-4	21682*	-2	5
Cc1cccc(-c2nnc(NC(=O)c3ccc(Cl)cc3)o2)c1	-2	-9	16877*	-3	-6
CCOC(=O)N(C)C[C@@H]1OCc2cnnn2CCCC(=O)N([C@H](C)CO)C[C@H]1C	0	0	3387	-2	3
CCN(CC)CCCN(Cc1cc2cc(OC)c(OC)cc2[nH]c1=O)C(=O)Nc1ccccc1	0	-1	22160*	-9	10
CCOc1ccccc1-c1nc(-c2cc3ccc(C)cc3[nH]c2=O)no1	2	5	16326*	0	6
O=C(CSc1nnc2ccc(-c3ccccc3)nn12)NCC1CCCO1 (configuration not stated)	0	5	5238	0	9
Cc1cc(C)n(CCc2nc(-c3ccco3)cs2)n1	3	5	19796*	1	-15
COc1ccccc1Nc1nc2ccc(C)cc2cc1C#N	6	24	u	1	78*
C=C(C)CSc1nc2sc3c(c2c(=O)n1-c1ccccc1)CCN(C)C3	37*	9	4836	16	5
CCCCn1c(N)c(N(Cc2ccccc2OC)C(=O)c2cc(CC)c(C)s2)c(=O)[nH]c1=O	0	-8	3316	1	-14
CCCCCC(=O)N/N=C/c1cccs1	0	1	22461*	-2	10
COc1cc(OC)cc(C(=O)Nc2ncc3c(n2)CC(C)CC3=O)c1 (configuration not stated)	1	5	2092	-1	7
CN1C/C(=C\c2ccc(N3CCOCC3)cc2)C(=O)/C(=C/c2ccc(N3CCOCC3)cc2)C1	34*	7	9043	33*	57*
CC(CCC(C)OC(=O)c1ccccc1C(=O)O)OC(=O)c1ccccc1C(=O)O (configuration not stated)	-3	15	3882	4	11
COc1cc(C)ccc1OCC(=O)OCC(=O)NCC1CCCCC1	0	-3	3937	4	9
Cc1cc(C)n(C/C=C/Cn2nc(C)cc2C)n1	u	-2	20615*	0	-1
CCOC(=O)CCCCCC(=O)Nc1ccc2c(c1)C(=O)N([C@H](C)CO)C[C@@H](C)[C@@H](CN(C)C(=O)CCC(F)(F)F)OCCCC[C@H](C)O2	0	3	3471	-1	4
COc1ccc(NC(=O)c2cc(S(=O)(=O)N3CCCCC3)ccc2N2CCCCC2)cn1	-1	-2	23676*	1	2
COc1cc2c(C#N)c(N3CCOCC3)nc(N)c2c(N)n1	0	-3	3240	-1	20
CCOC(=O)COc1ccccc1/C=C1\NC(=O)NC1=O	0	0	4868	2	5
O=C(C(=O)N1CCOCC1)c1cn(CC(=O)N2CCCCC2)c2ccccc12	-1	3	4607	0	7
CCCNC(=O)/C(C#N)=C1\N=C(NC(=O)c2ccco2)c2ccccc21	2	6	5056	4	90*
COc1ccc(-c2csc(N(Cc3ccccc3)C(=O)COc3ccc(Cl)cc3)n2)cc1	-1	-5	10521	-4	4
CCCCn1c(SCC(=O)Nc2nnc(C(C)C)s2)nc2c1c(=O)n(C)c(=O)n2C	0	1	20755*	0	-1
O=c1[nH]c(CN2CCN(C/C=C/c3ccccc3)CC2)nc2ccccc12	u	-2	21675*	1	11
CCS(=O)(=O)n1nc(-c2ccccc2)nc1NCc1ccco1	0	-8	u	u	4
Oc1ccc(C[C@H]2CNC(=S)N2CC2CCCN2C[C@H](Cc2ccccc2)N2C[C@H](Cc3ccc(O)cc3)N(CC3CCCCCC3)C2=S)cc1 (some centres not stated)	0	-8	2863	-6	-11
O=C(O)c1ccc(CSc2nc3c(c(=O)[nH]2)CCC3)cc1	0	-1	3724	-4	x
COC(=O)[C@H](Cc1ccccc1)NC(=O)Cn1cnc(C(=O)Nc2ccc(C)c(C)c2)n1	0	1	3352	0	2
